RGS12 GoLoco inh-1 – RGS12 GoLoco-Gai1 interaction inhibition; P63096; Gai1:RGS12 GoLoco peptide FP, rhodamine, 10 min; Potency, µM (doses to about 61.6 µM), for the others: at the highest dose activity, negative = inhibition, most hits filed as inhibitors; 0.44% of 230,000 active; active = well fitted inhibition curve with a large enough effect, not every such curve was filed as active; inactive = no such curve, though single readings can be large or run the other way; note: potency is the fitted concentration of half-maximal effect; % is set by controls: 0 for no effect and ±100 for the full control effect; nearly all actives have a fitted effect of over 30% in size
Tb PFK inh – inhibitors of T. brucei phosphofructokinase | AID 485367 | 0.17% of 330,000 active | O15648 | T. brucei PFK, ADP-Glo luminescence | Potency, µM (highest dose often 57.5 µM), without a hit: at the top dose activity, negative = inhibition, actives largely listed as inhibitors;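 note: potency is the fitted concentration of half-maximal effect; 0% = uninhibited 1x PFK enzyme wells and -100% = no-enzyme wells; nearly all actives have a fitted effect of over 60% in size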
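ADP-Glo luminescence quantified ADP after 45 min at room temperature, with 1.25 nM T. brucei PFK, 0.1 mM ATP and 0.5 mM fructose-6-phosphate in pH 8.0 TEA buffer. qHTS titrations up to 57 µM; curves classified by quality.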
MBNL1 CUG block – MBNL1-poly(CUG) RNA binding inhibition | TR-FRET MBNL1-His/biotin-(CUG)12 binding, 665/545 ratio | 0.036% of 280,000 active | Potency, µM (doses to about 57.5 µM), for inactives: top-dose activity change, negative = inhibition, hits mostly inhibitors | Q9NR56; active = well fitted inhibition curve with a large enough effect in the signal ratio, with a control signal flat, not every such curve was filed as active; inconclusive = small, poorly fitted or top-dose-only effect, or effect the other way, or a change in a side signal; inactive = no such curve, though single readings can be large or run the other way; the % refers to the signal ratio; note: potency is the fitted concentration of half-maximal effect; % is set by controls: 0 for no effect and ±100 for the full control effect
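TR-FRET readout: Ex 340 nm, 665/545 nm emission ratio, normalized to buffer-only (basal) and MBNL1-(CUG)12 controls. Complex of MBNL1-His with Biotin-(CUG)12, compounds 92 nM–58 uM, incubated 60 min at room temperature.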
NPSR antag – blocks cAMP signaling of the human neuropeptide S receptor; Q6W5P4; CHO-NPSR cells, cAMP TR-FRET, antagonist mode; Potency, µM (highest dose often 38.3 µM), inactives show at the top dose activity change, negative = inhibition, actives largely listed as inhibitors; 1% of 220,000 active; AID 1461; note: potency is the fitted concentration of half-maximal effect; % is set by controls: 0 for no effect and ±100 for the full control effect; nearly all actives have a fitted effect of over 50% in size
Target sequence (Q6W5P4 whole entry, looked up): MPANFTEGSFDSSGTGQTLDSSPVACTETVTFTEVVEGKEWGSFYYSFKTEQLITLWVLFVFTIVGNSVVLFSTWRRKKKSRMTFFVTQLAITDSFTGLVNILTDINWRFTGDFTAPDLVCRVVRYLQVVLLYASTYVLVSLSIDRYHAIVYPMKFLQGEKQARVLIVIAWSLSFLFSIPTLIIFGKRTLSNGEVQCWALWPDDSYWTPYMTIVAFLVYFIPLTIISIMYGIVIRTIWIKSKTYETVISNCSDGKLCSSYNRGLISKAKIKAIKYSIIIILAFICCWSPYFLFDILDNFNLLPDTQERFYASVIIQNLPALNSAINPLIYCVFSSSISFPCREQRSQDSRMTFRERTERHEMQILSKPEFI
IMPase Li inh – IMPase inhibition in cells with lithium potentiation; AID 1457; 0.35% of 210,000 active; Potency, µM (top dose mostly 59.4 µM), for the others: at the highest dose activity, negative = IMPase inhibition, most hits filed as inhibitors; CHO-M1 cells, IP1 TR-FRET (IP-One), carbachol + lithium;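 note: IP1 builds up when IMPase is blocked and the TR-FRET signal falls; potency is the fitted concentration of half-maximal effect; plate controls were basal vehicle for no effect and high inhibitor control for full effect; nearly all actives have a fitted effect of over 50% in size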
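Steps: plate 2000 CHO-M1 cells per well and culture 16–30 h; add compound and lithium; incubate 30 min, 37C; add d2-IP1 tracer and Eu cryptate anti-IP1 antibody in lysis buffer; read after 10 min at room temperature.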
RGS12 GoLoco inh-2 – RGS12 (human) GoLoco motif inhibition, red FP. 50% of 110 active. AID 2390. Gai1/rhodamine-RGS12 GoLoco peptide fluorescence polarization. Potency, µM (titrated, usually from 57.1 µM), inactives show top-dose activity, negative = inhibition, actives largely listed as inhibitors. shares compounds with RGS12 GoLoco inh-1
Numbers without * were called inactive; [ ] = another dose, or the depositor's remark. The sample as a whole holds a higher share of hits than the screen did. Unless noted, calls come from the whole dose curve; as a rule, active = well fitted curve in the direction sought with a large enough effect; inconclusive = small, poorly fitted or top-dose-only effect, or another doubt; inactive = no such curve, though single readings can be large; an effect the other way counts as inactive or inconclusive.

Nc1ccc2nc3c(=O)n(C4CCCCC4)c(=O)[nH]c3nc2c1 was read as RGS12 GoLoco inh-1 25µM*, Tb PFK inh -2%, MBNL1 CUG block inconclusive, NPSR antag -28% and RGS12 GoLoco inh-2 11µM*.
Screening CCC(=O)Nc1ccc(-c2nnc(SCC(=O)N3CCCCC3)n2C)cc1 returned RGS12 GoLoco inh-1 -4%, Tb PFK inh 1%, MBNL1 CUG block -5%, NPSR antag -4%[46.1 µM], IMPase Li inh 11%[38.3 µM] and RGS12 GoLoco inh-2 15%.
`COCCOC(=O)c1c(C)nc(SCC(=O)Nc2ccc(OC)cc2)c(C#N)c1-c1ccco1` gave RGS12 GoLoco inh-1 8%, Tb PFK inh 3%, MBNL1 CUG block 228%, NPSR antag -15%[46.1 µM] and IMPase Li inh 15%[38.3 µM].
For COc1cc(OC)c(C(=O)/C=C/c2ccc(OCc3ccccc3)c(OC)c2)c(OC)c1 the results were Tb PFK inh 0% and MBNL1 CUG block 4%.
`O=c1cc(-c2ccccc2)oc2cc(O)cc(O)c12` gave RGS12 GoLoco inh-1 16% and IMPase Li inh 23%.
Screening COc1ccc2[nH]c3c(Cl)ncnc3c2c1 returned Tb PFK inh -1%, MBNL1 CUG block inconclusive and NPSR antag 28%[46.1 µM].
Screening COc1ccc(C2C(C(=O)c3cccs3)=C(O)C(=O)N2c2nnc(C)s2)cc1OC (stereo not drawn) returned RGS12 GoLoco inh-1 -8%, Tb PFK inh 2%, MBNL1 CUG block inconclusive, NPSR antag 0%[46.1 µM] and IMPase Li inh -21%[38.3 µM].
`CCCc1cc(=O)oc2cc(C)cc(O)c12` gave RGS12 GoLoco inh-1 2%, Tb PFK inh -1%, MBNL1 CUG block 38%, NPSR antag 7%[46.1 µM] and IMPase Li inh 1%[38.3 µM].
`CN(C)/C=N/c1cc(=O)[nH]c(=O)n1CC1CC1` gave RGS12 GoLoco inh-1 4%, Tb PFK inh -3%, MBNL1 CUG block -14%, NPSR antag 13% and IMPase Li inh -10%.
Screening Cc1cc2nc3c(=O)n(CCc4ccccc4)c(=O)[nH]c3nc2cc1N returned RGS12 GoLoco inh-1 7.9µM*, Tb PFK inh -6%, MBNL1 CUG block inconclusive, NPSR antag -29% and RGS12 GoLoco inh-2 inconclusive.
`CC(C)C=O` gave RGS12 GoLoco inh-1 9% and IMPase Li inh -8%.
For COc1ccc(C(=O)N[C@H](C(=O)OCc2nc3ccsc3c(=O)[nH]2)C(C)C)cc1 the results were Tb PFK inh -6%.
For C=CCn1c(=O)[nH]c2nc3cc(N=CN(C)C)c(C)cc3nc2c1=O the results were RGS12 GoLoco inh-1 28µM*, Tb PFK inh -3%, MBNL1 CUG block inconclusive, NPSR antag -32% and RGS12 GoLoco inh-2 28µM*.
Cn1c(SCC(=O)Nc2ccccc2)nnc1-c1ccc(NC(=O)CCc2ccccc2)cc1 was read as RGS12 GoLoco inh-1 2%, Tb PFK inh 0%, MBNL1 CUG block 9%, NPSR antag -4%[46.1 µM], IMPase Li inh 4% and RGS12 GoLoco inh-2 -6%.
`O=C(c1cc(S(=O)(=O)N2CCOCC2)c(Cl)cc1Cl)N1CCN(S(=O)(=O)c2cccc(F)c2)CC1` gave Tb PFK inh 10%.
Screening Nc1ccc2nc3c(=O)n(CCc4ccccc4)c(=O)[nH]c3nc2c1 returned RGS12 GoLoco inh-1 18µM*, Tb PFK inh -6%, MBNL1 CUG block inconclusive, NPSR antag -39% and RGS12 GoLoco inh-2 13µM*.
`C/C(C=O)=C/c1ccccc1` gave RGS12 GoLoco inh-1 13%, Tb PFK inh 6% and IMPase Li inh -9%.
Screening CC1c2ccccc2CN1CC1=NCCN1 (stereo not drawn) returned RGS12 GoLoco inh-1 25µM*, IMPase Li inh 0% and RGS12 GoLoco inh-2 inconclusive.
`CCn1c(SCC(=O)N2CCN(c3cccc(Cl)c3)CC2)nc2ccccc2c1=O` gave RGS12 GoLoco inh-1 8%, Tb PFK inh -19%, MBNL1 CUG block -4%, NPSR antag inconclusive, IMPase Li inh 16% and RGS12 GoLoco inh-2 8%.
`CCCCn1c(=O)[nH]c2nc3cc(N)ccc3nc2c1=O` gave RGS12 GoLoco inh-1 13µM*, Tb PFK inh -1%, MBNL1 CUG block inconclusive, NPSR antag -24%[46.1 µM], IMPase Li inh -11% and RGS12 GoLoco inh-2 8.9µM*.

Screening results from PubChem.
